BAZ2B inh: inhibitors of human BAZ2B bromodomain; Q9UIF8; AlphaScreen BAZ2B-H3K14Ac peptide displacement; Potency, µM (series often up to 114 µM), for inactives: at the top dose activity change, negative = inhibition, hits mostly inhibitors; actives 4.4% (n = 360,000); also: potency is read from the fitted curve at half-maximal effect; % is scaled to controls: 0 for no effect and ±100 for the full control effect; nearly all actives have a fitted effect of over 60% in size
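AlphaScreen luminescence quantifies BAZ2B engagement of H3K14Ac peptide; the protein and biotinylated peptide are both at 50 nM final, buffer PBS pH 7.4 with 0.01% Tween-20, all steps at room temperature.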
CtBP-E1A blk: blocks the CtBP interaction with E1A. actives 0.49% (n = 340,000). AlphaScreen GST-E1A/His-CtBP binding, 1536-well; hits give low values. activity change, % (test concentration not listed). AID 651724; in the data active = activity change below about -65%; inconclusive = mostly about -30% to -63%; also: % is scaled to controls: 0 for no effect and ±100 for the full control effect
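In 5 uL wells, 23 nL compound meets equimolar GST-E1A and His-CtBP (5X stock 125 nM each) for 2 h, 37 °C. Beads (5X, 50 ug/mL) then 1 h, 37 °C, dark.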
HP1b chromo inh: inhibitors of HP1-beta chromodomain binding to methylated histone tails; P83916; AlphaScreen HP1-beta / biotin-H3K9me3 peptide binding; Potency, µM (series often up to 114 µM), for the others: at the highest dose activity change, negative = inhibition, most hits filed as inhibitors; actives 0.56% (n = 390,000); AID 540317; also: potency is read from the fitted curve at half-maximal effect; nearly all actives have a fitted effect of over 70% in size
Target sequence (P83916 whole entry, looked up): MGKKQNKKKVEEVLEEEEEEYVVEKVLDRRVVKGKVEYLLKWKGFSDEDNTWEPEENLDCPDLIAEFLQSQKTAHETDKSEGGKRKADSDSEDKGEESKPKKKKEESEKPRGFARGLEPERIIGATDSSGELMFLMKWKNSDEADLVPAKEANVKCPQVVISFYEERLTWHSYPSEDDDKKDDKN
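Compound inhibition of the preformed complex between 50 nM HP1-beta and 50 nM biotinylated H3K9me3 peptide was read by AlphaScreen. Buffer was PBS pH 7.4 with 0.01% Tween-20. Incubations ran 30 min at room temperature, with 10 ug/mL donor/acceptor beads.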
TDP1 inh: inhibitors of human tyrosyl-DNA phosphodiesterase TDP1; actives 0.28% (n = 350,000); recombinant TDP1, AlphaScreen DNA substrate cleavage; AID 485290; Potency, µM (top dose mostly 130 µM), inactives show at the highest dose activity change, negative = inhibition, usual class: inhibitors; Q9NUW8; also: potency is read from the fitted curve at half-maximal effect; % is scaled to controls: 0 for no effect and ±100 for the full control effect; nearly all actives have a fitted effect of over 40% in size
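Compounds were preincubated with Tdp1 (1 nM final) for 15 min at room temperature before substrate (15 nM final) started a 5 min reaction; beads (10 ug/ml final) were then added for 10 min before AlphaScreen detection.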
Six1-Eya2 blk: inhibitors of human Six1/Eya2 interaction; Q15475+O00167; AlphaScreen GST-Six1/His-Eya2 binding, biochemical; hits give low values; activity change, % (concentration not given with the values); actives 0.56% (n = 360,000); in the data active = activity change below about -65%; inconclusive = mostly about -30% to -63%; also: % is scaled to controls: 0 for no effect and ±100 for the full control effect
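Six1/Eya2 binding was read as AlphaScreen signal after compounds were pinned into GST-Six1 plus His-tagged Eya2 (5X stock 250/500 nM) in pH 8.0 Tris/NaCl/TCEP buffer, beads added, then incubated 1 h, 37 C, dark.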
JMJD2A Tudor inh: inhibitors of human JMJD2A Tudor domain; O75164; AlphaScreen JMJD2A-Tudor / H3K4me3 peptide binding; Potency, µM (highest dose often 114 µM), inactives show at the highest dose activity change, negative = inhibition, usual class: inhibitors; actives 4.4% (n = 390,000); AID 504339; also: potency is read from the fitted curve at half-maximal effect; % is scaled to controls: 0 for no effect and ±100 for the full control effect; nearly all actives have a fitted effect of over 50% in size
Starred values were filed as active, the others as inactive; ? = inconclusive; . = not tested or not shown; [ ] = dose if it differs, or a comment. Most compounds without a hit are left out; they make up all but 5.3% or so of the library. Unless noted, calls follow the shape of the dose curve; as a rule, active = well fitted inhibition curve with a large enough effect; inconclusive = small, poorly fitted or top-dose-only effect; inactive = no such curve, though single readings can be large or run the other way.

SMILES	BAZ2B inh	CtBP-E1A blk	HP1b chromo inh	TDP1 inh	Six1-Eya2 blk	JMJD2A Tudor inh
CC(N)Cc1cn(Cc2ccccc2)c2ccccc12 (stereo unspecified)	-30%	-21	-22%	.	-4	79µM*
CCNC(=O)[C@H]1O[C@@H](n2cnc3c(N)ncnc32)[C@H](O)[C@@H]1O	-7%	-1	37%	9%	8	-1%
Cc1[nH]c2ccccc2c1P(=S)(c1ccccc1)c1ccccc1	.	.	.	0%	.	?
ClC(Cl)Br	.	.	.	2%	.	.
Cc1ccc(N2C(=O)/C(=C/c3ccc(CN(CCC#N)S(C)(=O)=O)o3)C(=O)NC2=S)cc1C	40µM*	.	.	-1%	.	.
Cc1[nH]cnc1CCN	.	.	.	15%	.	.
CCCCCn1c(=O)c(C(=O)Nc2cnccn2)c(O)c2ccccc21	14%	1	9%	-3%	3	45µM*
COc1ccc(N2C(=O)NC(=O)/C(=C/c3cccc(OC(=O)c4cccs4)c3)C2=O)cc1Cl	79µM*	-12	2%	-5%	-2	-13%
C=CCN1C(=O)/C(=C/c2ccc(Br)s2)C(=O)NC1=S	56µM*	.	-13%	.	3	45µM*
O=C(c1ccccc1)C(CN1CCCC1)c1ccccc1 (stereo unspecified)	10%	2	37%	-2%	11	-4%
CC(C)CON=O	.	.	.	5%	.	.
Cc1ccc(N2C(=O)NC(=O)/C(=C\c3cc(C)n(-c4ccc(C(=O)O)cc4)c3C)C2=O)cc1	-33%	3	21%	.	-19	-24%
CN(C(=O)Oc1cccc2cccnc12)c1ccccc1	40%	2	27%	5%	0	-13%
c1ccc(Nc2ccc(Nc3ccccc3)cc2)cc1	28µM*	?	?	10%	-4	20µM*
CCOC(=O)c1c(C)n(CCN2CCN(C)CC2)c2ccc(OC)cc12	-34%	-4	?	3%	0	18µM*
CN(C)c1ccc(/C=C2/C(=O)NC(=O)N(CCc3ccc(F)cc3)C2=O)cc1	?	.	0%	-1%	1	28µM*
Cc1ccc(-n2c(O)c(/C=N/NC(=O)c3ccncc3)c(=O)[nH]c2=O)cc1	50µM*	.	37%	0%	?	?
Cc1ccc(-c2cn3c(=S)[nH]nc3s2)cc1	79µM*	4	71µM*	3%	-5	0.71µM*
C/C(=N\NC(=O)c1ccncc1)c1c(O)n(Cc2ccccc2)c(=O)[nH]c1=O	-16%	-19	40%	.	-5	-11%
CC(=O)Nc1ccc(Nc2c(CCC(C)C)c(C)c(C#N)c3nc4ccccc4n23)cc1	0%	.	40%	.	.	-14%
CC(C)C[C@H]1C(=O)N2CCC[C@H]2[C@]2(O)O[C@](NC(=O)[C@@H]3C=C4c5cccc6[nH]cc(c56)C[C@H]4N(C)C3)(C(C)C)C(=O)N12	-34%	?	-14%	.	-2	50µM*
Cc1cccc(N2CCN(Cc3ccc4c(c3)OCO4)CC2)c1C	50µM*	-16	?	.	-22	28µM*
C=CCN1C(=O)NC(=O)/C(=C/c2ccc(OC)c(COc3ccc(NC(C)=O)cc3)c2)C1=O	-9%	-10	30%	-9%	-5	-23%
NC1CCCCC1N (stereo unspecified)	.	.	.	2%	.	.
CCc1ccc(N2C(=O)NC(=O)/C(=C\c3cc(C)n(-c4cc(C(=O)O)cc(C(=O)O)c4)c3C)C2=O)cc1	71µM*	1	-14%[57 µM]	.	-8	50µM*
SMILES	BAZ2B inh	CtBP-E1A blk	HP1b chromo inh	TDP1 inh	Six1-Eya2 blk	JMJD2A Tudor inh
Cc1nn(CCC#N)c2c1P(=S)(N1CCCC1)OC(c1ccc(F)cc1)=N2 (stereo unspecified)	?	5	14µM*	-8%	1	?
COc1cc2c(cc1O)CCNC2C (stereo unspecified)	.	.	.	-5%[56.1 µM]	.	.
Cc1cccc(N2C(=O)/C(=C/c3ccc(CN(CCC#N)S(C)(=O)=O)o3)C(=O)NC2=S)c1	50µM*	-5	?	-2%	?	50µM*
CN1CCN(C(=O)Cc2ccccc2)CC1	-8%	2	65%	.	13	-7%
CSc1ncc(Cl)c(C(=O)O)n1 (tested in a mixture with another compound)	?	1	15%	2%	7	79µM*
C=CC1CC=CCC1 (stereo unspecified)	.	.	.	9%	.	.
N[C@@]1(C(=O)O)CC[C@@H](C(=O)O)C1	-1%	-7	-16%	4%	-7	50µM*
O=C1c2ccccc2C(=O)C1C(=O)C(c1ccccc1)c1ccccc1	.	.	.	15%	.	.
CCCCn1c(O)c(/C=N/NC(=O)c2ccncc2)c(=O)[nH]c1=S	79µM*	-29	57%	11%	-85*	-28%
Cc1ccccc1-n1c(O)c(/C=N/NC(=O)c2ccccc2O)c(=O)[nH]c1=S	45µM*	-101*	-8%	.	-92*	-28%[11.4 µM]
Cc1cc(N2CCCCC2)ccc1C=C1C(=O)N(C)C(=S)N(C)C1=O	35µM*	-3	?	6%	-13	?
C(=NC1CCCCC1)c1c[nH]c2ccccc12	.	0	18%	.	-1	?
CC[N+](=O)[O-]	.	.	.	5%	.	.
O=[N+]([O-])c1cc([As](=O)(O)O)ccc1O	-4%	5	26%	9%[56.1 µM]	-7	89µM*
N#Cc1c(/N=C/c2c(O)n(Cc3ccco3)c(=O)[nH]c2=O)sc2c1CCCC2	?	-21	-23%	?	?	79µM*
COc1ccc(N2CCN(CCCN)CC2)cc1	.	-17	?	.	-13	10µM*
COc1cc(O)c(C(=O)O)c(-c2cc(O)c(O)cc2C)c1	56µM*	0	?	.	-7	13µM*
CCCCCCCCCOc1ccc2[nH]cc(CCN)c2c1	35µM*	.	.	11%	.	.
CCc1n[nH]c(=S)n1/N=C/c1c(C)nn(-c2ccccc2)c1Cl	-4%	1	35%	2%	-10	?
CCN(CCCl)c1cc(CN(C)C)cc(NC(=O)c2ccc(C(=O)Nc3cc(CN(C)C)cc(N(CC)CCCl)c3)cc2)c1	.	-6	10µM*	.	?	13µM*
Nc1ncnc2c1ncn2[C@@H]1O[C@H](COP(=O)(O)CP(=O)(O)O)[C@@H](O)[C@H]1O	.	10	20%	2%	0	79µM*
COc1ccc(/C=C2/C(=O)NC(=O)N(Cc3ccco3)C2=O)cc1	32µM*	.	.	-6%	.	.

Screening data deposited in PubChem by National Center for Advancing Translational Sciences (NCATS).
